A selection: hits, their analogues and other compounds. The true share with any hit is near 3.7%.
ATXN viability: Viability Counterscreen for Primary qHTS for Inhibitors of ATXN expression; S2 cells (HEK-293 line with an ATXN2-luciferase reporter) viability, CellTiter-Fluor protease fluorescence, 24 h; Potency, µM (top dose mostly 56.7 µM), hits mostly cytotoxic; 400,000 compounds, 0.49% hits; AID 651635, 2014; further: nearly all actives have a fitted effect of over 40% in size
HepG2 tox: qHTS for Inhibitors of TGF-b: Cytotox Counterscreen. AID 588856, 2011. Potency, µM (titrated, usually from 46.1 µM), inactives show at the highest dose activity change, negative = cytotoxicity, actives largely listed as cytotoxic. HepG2 CAGA-GFP viability, ATP luminescence, 18 h. 410,000 compounds, 0.76% hits
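CellTiter-Glo luminescence gave cytotoxicity after 18 hours at 37 degrees C. The cells were HepG2 CAGA-GFP in 1% FBS DMEM, stimulated with 500 pg/mL TGF-beta after compound addition. %Activity was normalised to no-cell wells (complete cell-killing) and DMSO (no toxicity), and curves were fitted and classified.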
ATXN2 expr inh: Primary qHTS for Inhibitors of ATXN expression. AID 1745845, 2022. Potency, µM (series often up to 57 µM), without a hit: at the highest dose activity change, negative = inhibition, actives largely listed as inhibitors. HEK-293 ATXN2-luciferase reporter, luminescence, 24 h. 360,000 compounds, 0.72% hits; further: on the % scale 0 is the no-effect control and ±100 the full control effect; nearly all actives have a fitted effect of over 55% in size
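ATXN2-luciferase reporter cells (luciferase flanked by upstream and downstream ATXN2 gene portions) were treated 24 h at 37 °C with compounds at up to 57 uM. SteadyGlo luminescence gave expression; GF-AFC fluorescence gave viability.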
GLP1R ag: qHTS of GLP-1 Receptor Agonists | Glucagon-like peptide 1 receptor (Homo sapiens), P43220 | HEK293 GLP-1R CRE-luciferase, luminescence, 4-6 h; cells express a hypersensitive GLP-1R form | Potency, µM (series often up to 45.6 µM), for inactives: at the highest dose activation, hits mostly activators | 380,000 compounds, 0.007% hits; further: % of control where 0% means no effect
Target sequence (P43220 whole entry, looked up): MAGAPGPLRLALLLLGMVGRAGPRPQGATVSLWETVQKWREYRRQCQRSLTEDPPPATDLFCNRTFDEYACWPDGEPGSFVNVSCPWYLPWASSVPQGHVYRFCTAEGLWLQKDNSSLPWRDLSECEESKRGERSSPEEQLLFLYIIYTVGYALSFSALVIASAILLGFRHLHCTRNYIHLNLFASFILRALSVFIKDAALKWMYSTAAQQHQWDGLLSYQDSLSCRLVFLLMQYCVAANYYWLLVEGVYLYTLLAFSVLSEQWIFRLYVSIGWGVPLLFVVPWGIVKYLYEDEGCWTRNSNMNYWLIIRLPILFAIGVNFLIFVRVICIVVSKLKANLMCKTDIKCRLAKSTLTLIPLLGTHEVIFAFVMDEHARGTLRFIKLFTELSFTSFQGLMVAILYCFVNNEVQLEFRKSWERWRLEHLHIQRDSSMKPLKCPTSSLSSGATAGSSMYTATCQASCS
TGFb inhibitor: qHTS for Inhibitors of TGF-b; HepG2 CAGA-GFP TGF-b/SMAD3 reporter, GFP fluorescence, 18 h; TGF-beta stimulated, 500 pg/mL final; Potency, µM (doses to about 46.1 µM), for the others: at the top dose activity, negative = inhibition, actives largely listed as inhibitors; 410,000 compounds, 1.2% hits; AID 588855, 2011; further: on the % scale 0 is the no-effect control and ±100 the full control effect; nearly all actives have a fitted effect of over 65% in size
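HEPG2 CAGA-GFP cells (1000/well, DMEM with 1% FBS) were pre-incubated 2 h at 37 degrees C, given compound by pin tool, then stimulated with TGF-beta at 500 pg/mL final for 18 h before per-cell GFP fluorescence imaging.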
GLP-1R inv ag: qHTS of GLP-1 Receptor Inverse Agonists (Inhibition Mode); AID 624417, 2012; Glucagon-like peptide 1 receptor (Homo sapiens), P43220; Potency, µM (series often up to 38.3 µM), without a hit: top-dose activity change, negative = inhibition, usual class: inhibitors; 410,000 compounds, 1.6% hits; HEK293 GLP-1R CRE-luciferase, luminescence, 24 h; GLP-1R form is constitutively active; further: on the % scale 0 is the no-effect control and ±100 the full control effect; nearly all actives have a fitted effect of over 55% in size
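Inverse agonists were sought by their lowering of basal cAMP reporter luciferase output in HEK293 cells stably carrying constitutively active human GLP-1R, after 24 h compound treatment.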
Starred values were filed as active, the others as inactive; i = inactive; ? = inconclusive; · = no result given; ! = not confirmed by another sample. The call rests on the fitted dose curve; in most records, active means well fitted curve in the direction sought with a large enough effect; inconclusive means small, poorly fitted or top-dose-only effect, or another doubt; inactive means no such curve, though single readings can be large; an effect the other way counts as inactive or inconclusive. Potency means the concentration at half of the fitted maximal effect.

SMILES	ATXN viability	HepG2 tox	ATXN2 expr inh	GLP1R ag	TGFb inhibitor	GLP-1R inv ag
O=C(CN1CCCC1)N/N=C/c1c(O)ccc2ccccc12	?	-35%	2.8µM*	-6%	-17%	2.8µM*
CC(C)(C)c1ccc(OCCCC(=O)Nc2cccc(S(=O)(=O)N3CCOCC3)c2)cc1	·	-22%	?	-2%	0%	7.9µM*
CCOC(=O)N1CCN(S(=O)(=O)c2ccc(C(=O)N(CCN(C)C)c3nc4ccc(Cl)cc4s3)cc2)CC1	i	-35%	-26%	-3%	-16%	8.9µM*
CC(C)(C)c1ccc(S(=O)(=O)/C=C/C#N)cc1	·	-96%	·	·	?	·
C=CCC[C@@H](Cc1ccc(F)cc1)C(=O)OC[C@@H](Cc1c[nH]c2ccccc12)NC(=O)[C@H](CC=C)CC(=O)N[C@H](CO)Cc1ccccc1	25µM*	-80%	?	11%	?	0%
CCN1CCN(c2ncc3c(n2)CCN(Cc2ccc(OC(C)C)cc2)C3)CC1	i	-16%	-3%	·	-29%	10µM*
Cc1onc(-c2ccccc2)c1C(=O)OCCOc1ccc([N+](=O)[O-])cc1[N+](=O)[O-]	i	-30%	-34%	16%	14µM*	?
Cc1onc(-c2ccccc2)c1C(=O)NC(=S)NNC(=O)c1ccccc1O	i	-14%	?	1%	-26%	2.8µM*
COc1cccc(Nc2sc(C(=O)c3ccc(Cl)cc3)c(N)c2C(=O)NCCc2ccc(OC)c(OC)c2)c1	?	-33%	?	·	?	?
CCC[C@@]1(CCc2ccccc2)CC(O)=C([C@H](CC)c2cccc(NS(=O)(=O)c3ccc(C(F)(F)F)cn3)c2)C(=O)O1	i	·	·	·	·	·
C[C@@](Cc1ccccc1)(NC(=O)CN)c1ccccc1	·	·	·	1%	·	·
CCCCCCSC1=C(C#N)C(c2ccc(O)cc2)CC(=O)N1 (stereo not drawn)	i	-16%	0%	?	11%	5µM*
O=C(O)CC1NC(=S)N(Cc2ccccc2)C1=O (stereo not drawn)	?	-9%	·	-3%	3%	7.9µM*
CC(Sc1ccc(Cl)cc1)C(=O)NCC(c1ccco1)N1CCCCC1 (stereo not drawn)	i	-17%	-13%	-5%	-2%	11µM*
CCN1CCN(c2ncc3c(n2)CCN(Cc2ccc(C)s2)C3)CC1	i	4%	-1%	·	0%	?
C/C(=N/NC(=O)CN(c1ccccc1)S(=O)(=O)c1ccccc1)c1ccccc1O	?	5.6µM*	·	0%	7.1µM*	?
CCOc1ccccc1/C=N/NC(=O)c1c(C)nc2ccc(Br)cn12	i	-15%	-20%	7%	0%	0%
CCc1noc(C)c1C(=O)N1CCOc2ccc(CN3CCCC(C(=O)c4cccnc4)C3)cc2C1 (stereo not drawn)	i	·	·	·	·	·
O=C(CCS(=O)(=O)c1ccc(Br)s1)Nc1cc(C(F)(F)F)cc(C(F)(F)F)c1	?	16µM*	?	·	?	?
Cc1ccc(S(=O)(=O)c2nc(-c3ccccc3Cl)oc2N2CCCCCC2)cc1	i	-7%	-12%	·	-8%	?
CC(C)N(C(=O)Cn1cc(S(=O)(=O)Cc2ccc(C(F)(F)F)cc2)c2ccccc21)C(C)C	·	-27%	·	·	?	-8%
COc1cccc(NC(=O)CN(C)C(=O)C23CC4CC(CC(Cl)(C4)C2)C3)c1	i	-15%	-12%	2%	-4%	7.9µM*
CC(=O)Nc1cccc(-c2ccnc3c2CC(C(=O)NCc2cccc(Cl)c2)O3)c1 (stereo not drawn)	?	-20%	-30%	13%	3%	?

Screening results as filed in PubChem.
